Compound activity deposited in PubChem BioAssay by several laboratories.
Shown are actives, neighbours in structure and some others; about 3.7% of the full set was active somewhere.
tim23-1 inh: inhibits growth of tim23-1 mutant yeast; S. cerevisiae tim23-1 growth, BacTiter-Glo luminescence, 24 h; inhibition, % at 20 µM; 330,000 tested, 1.3% active; AID 463212;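 active = growth inhibition of the mutant yeast at or above 50%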;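 also: temperature-sensitive mutant grown at 25 °C; plate controls were DMSO-treated mutant yeast for no effect and medium wells lacking yeast for full effect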
TIM10 inh: TIM10 yeast growth inhibition. 330,000 tested, 1.4% active. inhibition, % at 10 µM. S. cerevisiae TIM10 strain growth, BacTiter-Glo luminescence, 24 h. AID 463195;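 active = inhibition of 40% or more at the single tested concentration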;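 also: wild-type TIM10 isogenic control strain grown at permissive 25 °C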
Rce1 inhib: inhibitors of yeast Ras-converting enzyme. Q03530. yeast membranes, quenched prenylated peptide cleavage fluorescence. calls only. 290,000 tested, 0.27% active;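 active = fall in fluorescence gain of 50% or more versus controls, with final raw signal at or below 3038400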;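 also: plate controls were neutral control wells for no effect and wells lacking membranes for full effect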
Target sequence (Q03530 whole entry, looked up): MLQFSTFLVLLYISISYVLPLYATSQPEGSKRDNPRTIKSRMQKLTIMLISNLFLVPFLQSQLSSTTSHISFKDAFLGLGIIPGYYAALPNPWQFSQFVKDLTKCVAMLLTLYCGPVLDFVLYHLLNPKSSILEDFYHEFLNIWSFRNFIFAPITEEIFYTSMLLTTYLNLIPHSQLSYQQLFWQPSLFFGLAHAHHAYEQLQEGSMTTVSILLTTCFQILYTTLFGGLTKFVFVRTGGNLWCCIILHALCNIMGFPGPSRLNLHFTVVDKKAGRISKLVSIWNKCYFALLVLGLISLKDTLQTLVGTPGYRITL
tim10-1 inh: growth inhibitors of tim10-1 mutant yeast; S. cerevisiae tim10-1 ts strain growth, BacTiter-Glo, 24 h; inhibition, % at 20 µM; 330,000 tested, 2.2% active;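 active = inhibition of at least 40%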;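 also: mutant grown at 25 °C; 0% = DMSO wells with yeast and 100% = wells holding no yeast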
PfHsp90 set2: inhibits growth of yeast expressing Plasmodium falciparum Hsp90; S. cerevisiae expressing PfHsp90, BacTiter-Glo ATP, 48 h; yeast lacking PDR1 and PDR3 efflux regulators; inhibition, % at 9.4 µM; 310,000 tested, 0.32% active; AID 504621;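 active = every replicate shows inhibition above about 80%, whatever the replicate mean, limit read from the data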;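 also: 0% = DMSO neutral controls and 100% = 20 µM radicicol positive controls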
tim10-1 confirm: tim10-1 yeast growth inhibition, confirmed. inhibition, % at 20 µM. S. cerevisiae tim10-1 ts strain growth, BacTiter-Glo, 24 h. shares compounds with tim10-1 inh. 7,400 tested, 56% active;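 active = inhibition of yeast growth at or above a set limit in either of two repeat tests at 20 µM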;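 also: tim10-1 mutant grown at permissive 25 °C to find synthetic lethal compounds; 0% = DMSO yeast wells and 100% = medium wells without yeast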
Starred values were filed as active, the others as inactive; i = inactive; . = no result shown; + = active, no number.

SMILES | tim23-1 inh | TIM10 inh | Rce1 inhib | tim10-1 inh | PfHsp90 set2 | tim10-1 confirm
Cc1cccc(/C=N/NC(=O)c2ccc(NC(=O)c3ccc(Cl)cc3)cc2)n1 | 18.7 | 6.7 | . | 96.4* | -13.5 | -7.8
COc1ccc(C2C=C(C34CC5CC(CC(C5)C3)C4)NC(=S)N2)cc1 (configuration not stated) | 35.2 | 22.0 | . | 43.0* | -8.9 | 30.0
CCCOc1ccccc1/C=C1\SC(N2CCCCC2)=NC1=O | 43.1 | 16.6 | i | 42.0* | 10.8 | 33.3*
Cc1nn(C)cc1C(=O)Nc1cc(Oc2ccc(Cl)cc2)cc([N+](=O)[O-])c1 | 17.5 | 29.6 | i | 23.5 | 11.1 | .
O=C([C@H](Cc1ccccc1)NS(=O)(=O)c1ccc(Cl)cc1)N1CC[C@@]2(O)CCCC[C@H]2C1 | 22.8 | 9.8 | i | 24.3 | 39.6 | .
Cn1c(SCC(=O)NCc2cccs2)nnc1-c1ccc(O)cc1 | -8.2 | 12.5 | i | -3.3 | -10.1 | .
CC1=C/C(=N\OS(=O)(=O)c2ccccc2)C(C(C)C)=CC1=O | . | . | . | . | 103.7* | .
O=C(CCCN1C(=O)/C(=C/c2cccc(Br)c2)SC1=S)Nc1cccnc1 | 24.7 | 21.4 | i | 37.3 | -18.7 | .
CCc1nc(Nc2ccncc2)c2oc3ccccc3c2n1 | -2.3 | 6.1 | + | 5.8 | 5.4 | .
COc1ccccc1CNC(=O)c1ccccc1NS(C)(=O)=O | -5.5 | 6.0 | i | 10.3 | 28.3 | .
COc1ccc2[nH]c3c(N4CCN(Cc5ccc6c(c5)OCO6)CC4)ncnc3c2c1 | 34.6 | 26.5 | i | 19.9 | 2.9 | .
COc1cccc2sc(NNC(=O)COc3ccccc3)nc12 | -5.0 | -3.7 | . | -12.6 | 13.8 | .
Cc1cc(OCCN2CCN(S(=O)(=O)c3ccccc3F)CC2)ccc1C(C)C | 26.4 | 20.5 | . | 42.6* | 0.8 | 26.1
COCc1ccc(-c2c(-c3ccsc3)sc3ccccc23)cc1 | 2.7 | -2.6 | . | 0.1 | -2.3 | .
CCOC(=O)Cc1csc(N/N=C/c2ccccc2)n1 | 35.9 | 25.5 | i | 41.3* | -36.6 | 20.2
CCOc1cccc(CN(C)CC2CCCN(CCc3ccc(Cl)cc3)C2)c1O (configuration not stated) | -98.0 | -233.9 | i | -77.8 | 7.8 | .
CCC(=O)Nc1cc(-c2nn(CC(=O)N3CCCCC3)c(=O)c3ccccc23)ccc1N1CCOCC1 | 8.7 | -5.6 | + | 9.5 | -2.5 | .
COc1ccc(S(=O)(=O)NC2(C(F)(F)F)NC(=O)N(CCc3ccc(OC)c(OC)c3)C2=O)cc1 (configuration not stated) | -0.4 | 5.5 | i | -11.6 | -15.8 | .
O=[N+]([O-])c1ccc(S(=O)Cc2ccccc2)c([N+](=O)[O-])c1 (configuration not stated) | . | . | . | . | 136.8* | .
CCOc1ccc(C(CC(=O)O)NC(=O)C(c2ccccc2)c2ccccc2)cc1OC (configuration not stated) | -2.1 | -0.4 | . | -9.0 | 28.5 | .
Cc1ccc(-n2cc(-c3ccc([N+](=O)[O-])cc3)[nH]c2=S)c(C)c1 | 44.4 | 39.7 | i | 46.2* | 7.7 | 35.3*
Cc1ccc(CN2CCNC(=O)C2CC(=O)NC2CCCCCC2)cc1 (configuration not stated) | 13.2 | 16.1 | i | 13.5 | -3.3 | .
c1ccc(-c2csc3ncnc(-n4cnc5ccccc54)c23)cc1 | 35.9 | 22.6 | i | 42.2* | 4.9 | 31.8*
O=C(Cc1ccc(S(=O)(=O)N2CCOCC2)s1)Nc1ccc2c(c1)CCC2 | 27.4 | 31.2 | i | 40.7* | -13.3 | 16.9
C/C(=N\NS(=O)(=O)c1ccc(C(C)(C)C)cc1)c1ccccc1 | 48.9 | 29.2 | i | 42.4* | -14.0 | 42.6*
SMILES | tim23-1 inh | TIM10 inh | Rce1 inhib | tim10-1 inh | PfHsp90 set2 | tim10-1 confirm
COc1ccccc1CNC(=O)COC(=O)/C=C/c1ccc2ccccc2n1 | 24.0 | 20.9 | . | 27.4 | -0.3 | .
Cc1ccc(N/C(=N/S(=O)(=O)c2cccs2)c2ccccc2)c(C)c1 | 15.3 | 21.0 | i | 46.4* | -76.7 | 18.5
Cc1cc(C(=O)N2CCC(C(F)(F)F)n3nccc32)on1 (configuration not stated) | 9.9 | -2.3 | i | -3.6 | -51.2 | .
COc1ccc2ccccc2c1/C=N/NC(=S)NCCN1CCOCC1 | 8.7 | 20.7 | i | 22.9 | 16.4 | .
C=C1CCC2C(C)(C)[C@@H](O)CC[C@@]2(C)[C@@H]1COc1ccc2ccc(=O)oc2c1 (some centres not stated) | 34.5 | -11.0 | i | 14.8 | -0.1 | .
CCOc1cc(C2C(C(=O)c3ccco3)=C(O)C(=O)N2CC2CCCO2)ccc1O (configuration not stated) | -1.7 | 6.7 | i | -6.0 | 2.0 | .
CCOc1cc(C(=O)NC(=S)Nc2cccnc2)cc(OCC)c1OCC | 24.2 | 20.0 | i | 43.2* | -22.2 | 17.6
CC(=O)Nc1ccc(-c2csc(Nc3ccccn3)n2)cc1 | -5.8 | -25.6 | i | 62.5* | -23.1 | -38.7
CCOC(=O)C(=O)C1=C(N2CCOCC2)/C(=C\c2cccc([N+](=O)[O-])c2)CC1 | 47.2 | 21.7 | i | 40.9* | 24.8 | 25.3
O=C(NCCCN1CCOCC1)C(=O)NCC1OCCCN1S(=O)(=O)c1cc(F)ccc1F (configuration not stated) | 4.6 | -7.7 | i | -4.9 | -4.6 | .
CCc1ccc(S(=O)(=O)NCc2csc(C)n2)cc1 | 14.2 | 7.9 | i | 35.7 | 31.6 | .
CC1(C)CC(=O)c2cc(OCC(=O)NCCCN3CCN(c4ccc(F)cc4)CC3)ccc2O1 | 12.1 | 4.1 | i | 15.8 | 11.0 | .
Cc1ccc(NC(=O)CN2C(=O)NC(Cc3ccccc3)C2=O)cc1Cl (configuration not stated) | 9.7 | -3.4 | . | -2.9 | 30.6 | .
COc1ccccc1N1CCN(C(=O)CCNC(=O)c2ccco2)CC1 | -1.9 | -3.4 | . | -15.9 | . | .
COc1ccccc1-c1cc(C(=O)N2CCN(c3ccccc3OC)CC2)no1 | 40.5 | 36.8 | i | 48.4* | 3.5 | 32.5*
Cc1c2c(c(C)n1C)C(C(=O)NC1CCCCC1)N(Cc1ccccc1)C2=O (configuration not stated) | 36.3 | 19.2 | i | 45.1* | -12.0 | 39.0*
O=C(COc1cc2oc(=O)cc(-c3ccccc3)c2cc1Cl)NCc1ccccn1 | -10.0 | -24.3 | i | 41.9* | -14.6 | -57.9
O=C(N[C@H]1CCC(=O)N(CCSc2ccc(Br)cc2)CC1)OCc1ccccc1 | 38.0 | 21.8 | . | 19.0 | -9.1 | .
CCCCc1ccc(NC(=S)NCc2cccc(OC)c2)cc1 | 17.4 | 32.6 | i | 43.7* | -22.2 | 29.7
Cc1ccc(N(CCC(=O)N2CCOCC2)S(=O)(=O)c2ccccc2)cc1 | 4.7 | -2.0 | . | 1.4 | 2.3 | .
Cc1ccc(OC(C)C(=O)N=Nc2c(O)[nH]c3ccc([N+](=O)[O-])cc23)cc1 (configuration not stated) | -1.5 | 19.0 | i | 43.8* | 17.8 | 14.7
COc1cccc2[nH]c3c(N4CC(C)CC(C)C4)ncnc3c12 (configuration not stated) | 21.8 | 33.3 | i | 37.9 | . | .
NNc1nc2sc3c(c2c(=O)n1Cc1ccccc1)CCC3 | 23.8 | 17.7 | i | 53.9* | -2.3 | 21.9
C[C@H](CO)N1C[C@H](C)[C@@H](CN(C)S(C)(=O)=O)Oc2c(NC(=O)Nc3ccccc3)cccc2C1=O | 9.2 | 1.0 | . | 5.9 | 5.2 | .
O=C(c1ccccc1Br)N1CCN(c2ccccc2)CC1 | 26.7 | 0.7 | i | 85.5* | . | 15.3
